Data as given in PubChem BioAssay AID651593 (National Center for Advancing Translational Sciences (NCATS), 2012).
Among all 1,100 compounds or so, about 860 (78%) were called active. Not shown: some 19% with an inconclusive outcome. So high a share suggests a set chosen from earlier hits. This is one part of the list. Unmarked numbers belong to inactive results. Calls come from the whole dose curve; as a rule, active = well fitted activation curve with a large enough effect; inconclusive = small, poorly fitted or top-dose-only effect; inactive = flat fitted curve, though single readings scatter.

Assay: qHTS of Nrf2 Activators: Hit Validation in Primary Assay; note: nearly all actives have a fitted effect of over 70% in size; for activation: 0% is about no effect
Conditions: Nrf2/ARE reporter cell assay; Potency: activation; series mostly up to 46.1 µM; activation: at the top concentration
Outline: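 Luminescence from Steady-Glo lysis reagent, read after 30 min, reported ARE-luciferase activity in AREc32_fluc stable cells. Compounds were tested at several concentrations, incubated 24 h at 37 °C with 5% CO2 following overnight seeding.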
Potency is the fitted concentration of half-maximal effect.

**Q.** Which Potency does the source give for `O=C(CSc1ncnc2c1oc1ccccc12)NCc1ccco1` here?
**A.** 13 µM (active)

**Q.** For `COc1ccc2[nH]c3c(NCc4ccco4)ncnc3c2c1`, which Potency is on record?
**A.** 2.59 µM (active)

**Q.** With `COc1cc(OC)c(OC)cc1/C=C1/Cc2ccccc2C1=O` as the compound, how does the Potency read?
**A.** 8.2 µM (active)

**Q.** With `Nc1nc(Nc2ccccc2F)nc(NCc2ccco2)c1[N+](=O)[O-]` as the compound, how does the Potency read?
**A.** 2.31 µM (active)

**Q.** With `Cc1noc(C(=O)Nc2cc(Cl)ccc2O)c1Cl` as the compound, how does the Potency read?
**A.** 2.91 µM (active)

**Q.** For `CCc1cc2c(NCc3ccco3)ncnc2s1`, which Potency is on record?
**A.** 3.66 µM (active)

**Q.** Which Potency does the source give for `O=C(Oc1cccc(-c2cnc3ccccc3n2)c1)c1ccco1` here?
**A.** 3.26 µM (active)

**Q.** With `CS(=O)(=O)Nc1ccc(C(=O)Nc2cccc([N+](=O)[O-])c2)cc1` as the compound, how does the Potency read?
**A.** 7.31 µM (active)

**Q.** Which Potency does the source give for `Cc1c(Cl)cccc1N=c1c([N+](=O)[O-])nn(-c2ccccc2)n1O` here?
**A.** 2.31 µM (active)

**Q.** With `S=C(NCc1ccco1)Nc1ccccn1` as the compound, how does the Potency read?
**A.** 9.2 µM (active)

**Q.** Which Potency does the source give for `COC(=O)c1c(NC(=O)/C=C/c2ccco2)sc2c1CCC2` here?
**A.** 0.461 µM (active)

**Q.** For `COc1ccc(OC)c(C=C2CCc3ccccc3C2=O)c1`, which Potency is on record?
**A.** 2.91 µM (active)

**Q.** Which Potency does the source give for `Cc1[nH]c2ccccc2c1N=Nc1ccccc1F` here?
**A.** 4.11 µM (active)

**Q.** With `O=C(CSc1nnc(-c2ccco2)c(-c2ccco2)n1)c1ccccc1` as the compound, how does the Potency read?
**A.** 5.17 µM (active)

**Q.** Which Potency does the source give for `O=C(Nc1ccc2c(c1)C(=O)NC2=O)c1cccc(C(F)(F)F)c1` here?
**A.** 2.06 µM (active)

**Q.** For `CS(=O)(=O)c1nc(S(=O)(=O)c2ccc(Cl)cc2)c(N2CCOCC2)s1`, which Potency is on record?
**A.** 4.11 µM (active)

**Q.** Which Potency does the source give for `CC1(C)CC[C@]2(C(=O)n3ccnc3)CC[C@]3(C)[C@H](C(=O)C=C4[C@@]5(C)C=C(C#N)C(=O)C(C)(C)[C@@H]5CC[C@]43C)[C@@H]2C1` here?
**A.** 0.092 µM (active)

**Q.** Which Potency does the source give for `Clc1cccc(Cc2c(-c3ccco3)nc3c4ccccc4ccn23)c1` here?
**A.** 8.2 µM (active)

**Q.** Which Potency does the source give for `COc1ccc2c(c1)C1=NN(/C(C)=C/C(C)=O)C(c3cccc(F)c3)C1CC2` (centres undefined) here?
**A.** 5.8 µM (active)

**Q.** For `O=C(/C=C/c1ccccc1[N+](=O)[O-])N1CCc2ccccc2C1`, which Potency is on record?
**A.** 20.6 µM (active)

**Q.** Which Potency does the source give for `Fc1ccccc1-c1nc(-c2ccc(Cl)cc2)no1` here?
**A.** 3.26 µM (active)

**Q.** With `Cc1nc(NC(=O)/C=C/c2ccccc2)n[nH]1` as the compound, how does the Potency read?
**A.** 3.66 µM (active)

**Q.** Which Potency does the source give for `CN1CCN(C(=O)CCN2C(=O)/C(=C/c3cccc(Br)c3)SC2=S)CC1` here?
**A.** 5.17 µM (active)

**Q.** With `Nc1c(C(=O)C2CC2)sc2nc(-c3cccs3)cc(C(F)(F)F)c12` as the compound, how does the Potency read?
**A.** 2.91 µM (active)

**Q.** For `CC(=O)Nc1nc2cccc([N+](=O)[O-])c2s1`, which Potency is on record?
**A.** 1.84 µM (active)

**Q.** For `Cc1ccsc1/C=N/N=C1\C(=O)Nc2ccccc21`, which Potency is on record?
**A.** 7.31 µM (active)

**Q.** For `O=C1S/C(=C\C=C\c2ccco2)C(=O)N1c1ccccc1`, which Potency is on record?
**A.** 5.8 µM (active)

**Q.** With `COc1ccc(COc2ccsc2C(=O)Nc2ccc(Cl)cc2)cc1` as the compound, how does the Potency read?
**A.** 4.61 µM (active)

**Q.** Which Potency does the source give for `C[n+]1c2n(c3ccccc31)N=C(c1ccccc1)CS2` here?
**A.** 2.91 µM (active)

**Q.** With `O=Cc1c(NCc2ccco2)nc2ccccn2c1=O` as the compound, how does the Potency read?
**A.** 1.64 µM (active)

**Q.** Which Potency does the source give for `N/C(=N\OC(=O)c1cccc2ccccc12)c1ccc(Br)cc1` here?
**A.** 9.2 µM (active)

**Q.** With `COC(=O)c1cc(=O)nc(NN=Cc2ccco2)s1` as the compound, how does the Potency read?
**A.** 0.58 µM (active)

**Q.** For `CC(=O)Nc1ccc(N=Nc2ccccc2)cc1[N+](=O)[O-]`, which Potency is on record?
**A.** 3.66 µM (active)

**Q.** For `N=c1n(CCN2CCOCC2)c2ccccc2n1CC(=O)c1cccc([N+](=O)[O-])c1`, which Potency is on record?
**A.** 2.91 µM (active)

**Q.** Which Potency does the source give for `Cc1c(C(=O)NCc2ccco2)oc2c(Cl)cccc12` here?
**A.** 1.46 µM (active)

**Q.** Which Potency does the source give for `COc1ccccc1NC(=O)/C=C\c1ccco1` here?
**A.** 1.84 µM (active)

**Q.** With `O=c1cc(-c2cccc(Br)c2)oc2cccc(O)c12` as the compound, how does the Potency read?
**A.** 5.8 µM (active)

**Q.** With `COc1ccc(OC)c(NC(=O)C(C#N)=Cc2ccco2)c1` as the compound, how does the Potency read?
**A.** 6.51 µM (active)

**Q.** With `CS(=O)(=O)Cc1nc2ccccc2oc1=O` as the compound, how does the Potency read?
**A.** 20.6 µM (active)

**Q.** With `Cc1ccccc1CS(=O)(=O)c1cnc2ccccc2n1` as the compound, how does the Potency read?
**A.** 16.4 µM (active)

**Q.** With `Cc1cc(C)n2nc(/C(C#N)=C/c3ccccn3)c(C#N)c2n1` as the compound, how does the Potency read?
**A.** 18.4 µM (active)

**Q.** With `CCCCC1C(=O)N(c2ccccc2)N(c2ccc(O)cc2)C1=O` (centres undefined) as the compound, how does the “activation” value read?
**A.** 4.73%

**Q.** With `c1ccc(N=Nc2cn[nH]c2-c2ccco2)cc1` as the compound, how does the Potency read?
**A.** 9.2 µM (active)

**Q.** For `CSc1ccc(C2NN=C(c3ccccc3)S2)cc1` (centres undefined), which Potency is on record?
**A.** 2.31 µM (active)

**Q.** For `O=C(Nc1ccc(F)cc1F)c1cc(-c2ccco2)nc2ccccc12`, which Potency is on record?
**A.** 0.731 µM (active)

**Q.** Which Potency does the source give for `COc1ccc(Cl)cc1NC(=O)c1cc(C)no1` here?
**A.** 10.3 µM (active)

**Q.** Which Potency does the source give for `COc1ccc(OC)c(C(=O)Nc2c(O)ccc3ccccc23)c1` here?
**A.** 5.8 µM (active)

**Q.** With `CCN1C(=O)/C(=C\c2ccco2)C(C(=O)OC)=C1C` as the compound, how does the Potency read?
**A.** 3.26 µM (active)

**Q.** With `Cc1ccc([N+](=O)[O-])cc1NC(=S)NC(=O)c1ccco1` as the compound, how does the Potency read?
**A.** 4.11 µM (active)

**Q.** Which Potency does the source give for `CC(=O)Nc1cc(-c2ccsc2)cn2c(-c3ccc(F)cc3)cnc12` here?
**A.** 5.17 µM (active)

**Q.** With `Cc1cccc(CC2S/C(=N/N=C/c3ccco3)NC2=O)c1` (centres undefined) as the compound, how does the Potency read?
**A.** 0.206 µM (active)

**Q.** Which Potency does the source give for `Cc1ccccc1NC(=O)/C(C#N)=C/c1ccsc1` here?
**A.** 4.11 µM (active)

**Q.** For `Cc1cc(NC(=O)CC(C)(C)C)nc2c1c(=O)oc1ccccc12`, which Potency is on record?
**A.** 3.66 µM (active)

**Q.** For `O=C(N/N=C/C=C/c1ccco1)c1cccc([N+](=O)[O-])c1`, which Potency is on record?
**A.** 0.366 µM (active)
